# Results: PMC4081100, “A DNA-binding-site landscape and regulatory network analysis for NAC transcription factors in Arabidopsis thaliana”
# Experiments:
# Experiment in all cases: universal protein binding microarray (PBM); transcription factors of Arabidopsis thaliana; high values mean tight binding
# GST-ANAC092(1-176) = target: T1, GST-ANAC092(1-176) (Arabidopsis thaliana, UniProt Q9FKA0 1-176); conditions: protein: recombinant; tags: GST; chain copies: 2; dsDNA, one strand shown
# T1 sequence: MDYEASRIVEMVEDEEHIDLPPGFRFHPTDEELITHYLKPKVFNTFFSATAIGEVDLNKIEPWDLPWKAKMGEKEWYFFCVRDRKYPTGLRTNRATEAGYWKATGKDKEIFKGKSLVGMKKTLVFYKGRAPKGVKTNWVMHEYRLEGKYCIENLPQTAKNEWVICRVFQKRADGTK
# Outline: (§1)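 GST-tagged proteins (NAC-domain, full-length or DNA-binding-domain) were induced in cells, with zinc acetate supplied for zinc-finger proteins, then purified on glutathione–Sepharose 4B. Each was tested in duplicate at 200 to 500 nM final on custom all-10-mer Agilent 4 × 180K arrays rendered double-stranded by primer extension. The binding value is the normalised enrichment score (E-score) across gapped and ungapped 8-mers.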
# GST-NTL6(1-168) = GST-NTL6(1-168) (Arabidopsis thaliana, UniProt Q9SCK6 1-168); conditions: protein: recombinant; tags: GST; chain copies: 2; dsDNA, one strand shown
# GST-NTL6(1-168), sequence (Q9SCK6 1-168): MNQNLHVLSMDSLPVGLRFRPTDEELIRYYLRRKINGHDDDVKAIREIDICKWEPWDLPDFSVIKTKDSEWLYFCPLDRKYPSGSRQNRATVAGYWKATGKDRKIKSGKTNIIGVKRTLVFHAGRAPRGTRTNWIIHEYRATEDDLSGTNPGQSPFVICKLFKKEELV
# Outline: as §1
# GST-ANAC019 NAC domain = target: T2, GST-ANAC019 NAC domain (Arabidopsis thaliana, UniProt Q9C932 14-162); conditions: protein: recombinant; tags: GST; chain copies: 2; dsDNA, one strand shown
# T2 sequence: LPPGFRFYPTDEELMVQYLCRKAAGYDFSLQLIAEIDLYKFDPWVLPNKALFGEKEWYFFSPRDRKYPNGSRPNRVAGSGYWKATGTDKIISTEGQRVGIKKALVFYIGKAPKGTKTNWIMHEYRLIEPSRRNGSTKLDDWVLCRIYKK
# Outline: as §1
# GST-ANAC055(1-171) = target: T3, GST-ANAC055(1-171) (Arabidopsis thaliana, UniProt Q9LDY8 1-171); conditions: protein: recombinant; tags: GST; chain copies: 2; dsDNA, one strand shown
# T3 sequence: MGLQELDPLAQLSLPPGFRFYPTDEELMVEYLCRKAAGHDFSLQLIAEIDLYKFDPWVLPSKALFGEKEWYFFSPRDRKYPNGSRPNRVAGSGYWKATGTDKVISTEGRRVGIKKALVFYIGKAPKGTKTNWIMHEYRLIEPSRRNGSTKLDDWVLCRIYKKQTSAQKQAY
# Outline: as §1
# GST-NAP(1-166) = target: T4, GST-NAP(1-166) (Arabidopsis thaliana, UniProt O49255 1-166); conditions: protein: recombinant; tags: GST; chain copies: 2; dsDNA, one strand shown
# T4 sequence: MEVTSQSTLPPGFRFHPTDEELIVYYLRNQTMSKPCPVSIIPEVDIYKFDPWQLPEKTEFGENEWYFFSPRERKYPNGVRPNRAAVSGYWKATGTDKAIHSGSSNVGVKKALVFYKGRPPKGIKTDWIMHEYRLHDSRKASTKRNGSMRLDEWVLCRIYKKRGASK
# Outline: as §1
# GST-NST2(1-184) = target: T5, GST-NST2(1-184) (Arabidopsis thaliana, UniProt Q9M274 1-184); conditions: protein: recombinant; tags: GST; chain copies: 2; dsDNA, one strand shown
# T5 sequence: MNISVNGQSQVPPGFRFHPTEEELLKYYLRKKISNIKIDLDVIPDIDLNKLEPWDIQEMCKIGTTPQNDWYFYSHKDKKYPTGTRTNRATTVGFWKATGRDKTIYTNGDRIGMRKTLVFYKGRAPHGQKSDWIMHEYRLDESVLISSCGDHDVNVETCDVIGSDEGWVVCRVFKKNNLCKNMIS
# Outline: as §1
# GST-VND3 NAC domain = target: T6, GST-VND3 NAC domain (Arabidopsis thaliana, UniProt Q9FH59 12-162); conditions: protein: recombinant; tags: GST; chain copies: 2; dsDNA, one strand shown
# T6 sequence: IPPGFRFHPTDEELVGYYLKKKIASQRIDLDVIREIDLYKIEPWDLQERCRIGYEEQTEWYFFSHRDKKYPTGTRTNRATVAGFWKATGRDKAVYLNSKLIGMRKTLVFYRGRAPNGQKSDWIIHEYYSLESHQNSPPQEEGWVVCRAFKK
# Outline: as §1
# GST-WRKY1(266-371) = GST-WRKY1(266-371) (Arabidopsis thaliana, UniProt Q9SI37 266-371); conditions: protein: recombinant; tags: GST; dsDNA, one strand shown
# GST-WRKY1(266-371), sequence (Q9SI37 266-371): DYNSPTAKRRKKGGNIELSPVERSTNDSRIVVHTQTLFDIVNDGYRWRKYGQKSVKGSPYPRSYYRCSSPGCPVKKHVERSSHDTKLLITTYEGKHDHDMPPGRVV
# Outline: as §1
# GST-ATAF1 NAC domain = target: T7, GST-ATAF1 NAC domain (Arabidopsis thaliana, UniProt Q39013 7-158); conditions: protein: recombinant; tags: GST; chain copies: 2; dsDNA, one strand shown
# T7 sequence: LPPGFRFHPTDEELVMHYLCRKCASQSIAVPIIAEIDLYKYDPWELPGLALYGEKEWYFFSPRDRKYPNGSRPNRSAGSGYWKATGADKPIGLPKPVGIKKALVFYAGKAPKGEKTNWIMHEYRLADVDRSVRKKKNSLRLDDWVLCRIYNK
# Outline: as §1
# [1] = target: T8, GST-ANAC092(1-285) full length (Arabidopsis thaliana, UniProt Q9FKA0 1-285); conditions: protein: recombinant; tags: GST; chain copies: 2; dsDNA, one strand shown
# T8 sequence: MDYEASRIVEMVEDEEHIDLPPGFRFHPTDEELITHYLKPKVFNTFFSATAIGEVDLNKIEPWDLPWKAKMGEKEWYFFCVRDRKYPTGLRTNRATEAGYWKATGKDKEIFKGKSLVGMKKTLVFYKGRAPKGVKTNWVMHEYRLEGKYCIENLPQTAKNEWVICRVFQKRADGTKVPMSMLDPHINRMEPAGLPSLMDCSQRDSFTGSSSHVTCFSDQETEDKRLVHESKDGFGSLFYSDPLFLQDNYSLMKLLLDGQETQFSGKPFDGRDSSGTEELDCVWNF
# Outline: as §1
# GST-VND7 NAC domain = target: T9, GST-VND7 NAC domain (Arabidopsis thaliana, UniProt Q9C8W9 9-158); conditions: protein: recombinant; tags: GST; chain copies: 2; dsDNA, one strand shown
# T9 sequence: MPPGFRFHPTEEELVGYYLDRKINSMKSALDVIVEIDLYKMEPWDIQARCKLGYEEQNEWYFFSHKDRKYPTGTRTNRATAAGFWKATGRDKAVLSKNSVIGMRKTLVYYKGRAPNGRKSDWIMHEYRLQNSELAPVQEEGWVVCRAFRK
# Outline: as §1
# GST-NTL8 NAC domain = target: T10, GST-NTL8 NAC domain (Arabidopsis thaliana, UniProt Q9XIN7 14-156); conditions: protein: recombinant; tags: GST; chain copies: 2; dsDNA, one strand shown
# T10 sequence: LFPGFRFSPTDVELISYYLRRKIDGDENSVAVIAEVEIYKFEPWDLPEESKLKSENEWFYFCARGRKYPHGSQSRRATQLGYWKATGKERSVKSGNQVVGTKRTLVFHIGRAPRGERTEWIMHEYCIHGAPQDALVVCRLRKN
# Outline: as §1
Sequence,binding signal (GST-ANAC092(1-176)) [E-score],binding signal (GST-NTL6(1-168)) [E-score],binding signal (GST-ANAC019 NAC domain) [E-score],binding signal (GST-ANAC055(1-171)) [E-score],binding signal (GST-NAP(1-166)) [E-score],binding signal (GST-NST2(1-184)) [E-score],binding signal (GST-VND3 NAC domain) [E-score],binding signal (GST-WRKY1(266-371)) [E-score],binding signal (GST-ATAF1 NAC domain) [E-score],binding signal [1] [E-score],binding signal (GST-VND7 NAC domain) [E-score],binding signal (GST-NTL8 NAC domain) [E-score]
GGATTGAC,0.0627,0.0579,0.102,0.0598,0.0556,0.12,0.094,0.459,–,–,–,–
ATAGTCAA,–,–,–,0.122,0.0851,0.146,0.211,0.473,0.263,0.12,0.12,–
AAAGTCGT,–,–,0.29,0.271,0.132,0.13,0.145,0.429,0.258,–,0.176,–
TACAGTCA,–,–,0.109,0.0559,–,–,0.167,0.404,0.107,0.131,0.0649,0.0899
ACACGGCT,0.181,–,0.418,0.347,0.194,–,0.348,–,0.264,0.335,0.321,–
CTATTGAC,–,0.075,–,0.0817,0.0658,–,0.06,0.451,0.0721,–,–,–
TGACTAAA,–,0.0547,0.0691,–,–,0.111,0.0682,0.42,–,–,0.0902,–
AGTCAATC,0.0925,0.0768,0.0741,–,0.0978,0.0674,0.0908,0.468,0.0533,0.0868,–,0.122
TCTGGTCA,–,–,–,–,–,–,0.059,0.455,–,–,–,–
CCACGGAA,0.219,0.117,0.427,0.326,0.149,0.123,0.343,–,0.211,0.244,0.316,0.107
ATTGACTA,0.0863,–,–,0.18,0.0723,0.182,0.228,0.466,0.259,0.153,–,–
AGTCGTGC,–,–,0.412,0.341,–,–,0.324,0.294,0.264,–,0.273,–
AATGGTCA,–,0.0526,–,–,–,–,0.0734,0.434,–,–,–,–
TGGTCAAA,0.0858,–,–,–,–,–,0.118,0.491,0.062,0.0538,–,–
